In PubChem BioAssay (NCI):
About 83,000 compounds went through this panel and 20% of them were active in at least one assay; those are over-represented in the sample as a whole.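 Plates (96-well) were seeded with cells, treated with compound at one concentration, and incubated for 48 hours before percent growth was determined.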 Active and inactive are the calls of the source.

What follows are compounds tested on HCC-2998 colon (assay: NCI-60 one-dose screen, 48 h (100 = growth as untreated, 0 = no growth, -100 = all killed)). Conditions: 10 µM unless noted.
Procedure: Growth inhibition of the HCC-2998 human tumor cell line is measured as a screen for anti-cancer activity. Cells are grown in 96 well plates and exposed to the test compound for 48 hours. Compounds are tested at a single concentration, which is 10^-5 M for most compounds. The reported endpoint is percent growth (GI% or GIPRCNT), where numbers from 0 - 100% represent growth inhibition, and numbers from -100% - 0 represent cell death. For example, a value of 40 represents 60% growth inhibition. A value of 0 means no net growth occurred over the course of the experiment. A value of -40 indicates 40% of cells at the beginning of the experiment died by the end of the experiment. A value of -100 means all cells are dead at the end of the experiment.
NCI-60 Human Tumor Cell Lines Screen was performed using the standard one-dose NCI protocol, which is described in more detail at https://dtp.cancer.gov/discovery_development/nci-60/default.htm.
Compounds with GIPRCNT values below 10 were considered active. Activity score was based on GIPRCNT using the following formula: […]
Score is 0 for GIPRCNT values of 100 or above, 50 for GIPRCNT values of 0, and 100 for GIPRCNT values of -100.

SMILES | growth
COc1cc(-c2cc3ncccc3c3[nH]c(=O)c4cccnc4c23)cc(OC)c1OC | 48.5% (inactive)
COC(=O)[C@]12CC[C@@H](C(C)=O)[C@@H]1[C@H]1CC[C@@H]3[C@@]4(C)C/C(=C/c5cccnc5)C(=O)C(C)(C)[C@@H]4CC[C@@]3(C)[C@]1(C)CC2 | 75.8% (inactive)
CCCCC/C(=C\c1ccccc1)C1OC(C)C(C)O1 (stereo not given) | 102% (inactive)
Oc1ccc(CCC2CCCC(CCc3ccc(OCCF)cc3)N2)cc1 (stereo not given) | 88.4% (inactive)
Cc1nnc2nc(N)[nH]n2c1=O | 102% (inactive)
COc1ccc2c(c1)c1nc3cc(C)c(C)cc3nc1n2CCN(C)C | 20.5% (inactive)
COc1cnc2c(c1)C(=O)c1c-2n(CCCNCCN2CCOCC2)c(=O)c2cc([N+](=O)[O-])ccc12 | -73.3% (active)
Oc1cccc2ccc(N/N=C/c3cc(CN4CCCCC4)c(O)c4ncccc34)nc12 | 5.61% (active)
Cc1ccc(/C=C(\C#N)c2cc3ccccc3n2C)cc1 | 17.4% (inactive)
O=[N+]([O-])c1ccc(N/N=C(\C(=N/Nc2ccc([N+](=O)[O-])cc2[N+](=O)[O-])c2ccccc2)c2ccccc2)c([N+](=O)[O-])c1 | 89.6% (inactive)
COc1ccc2c3c(c4ccccc4cc13)C(=O)N(CCN(C)CCN)C2=O | -80.2% (active)
Cn1cc(-c2csc(-c3cn(CCCN4CCCCC4)c4ccc(Br)cc34)n2)c2cccnc21 | 85.5% (inactive)
Cn1cc(-c2nc(-c3c[nH]c4ncccc34)cs2)c2ccccc21 | 32.6% (inactive)
CN1CCN(CCOc2ccc(-c3cnc4c(-c5ccccc5F)cnn4c3)cc2)CC1 | 22.4% (inactive)
Nc1c(C(=O)Nc2cccc(Br)c2)sc2nc3c(cc12)C(=O)CCC3 | 38.2% (inactive)
COC(c1ccccc1)(c1ccccc1)c1ccccc1 | 142% (inactive)
COc1ccc(-c2nc3ccccn3c2-c2nc3ccc(Cl)cc3[nH]2)cc1 | 97.6% (inactive)
COc1cccc2c1C(=O)c1c(O)c3c(c(O)c1C2=O)C[C@@](O)(C(=O)CO)C[C@@H]3OC1C[C@H](N)[C@H](O)[C@H](C)O1 (stereo not given in full) | -45.9% (active)
CCCCCCCCNc1cccc2c1C(=O)c1ccccc1C2=O | 107% (inactive)
COc1ccc(/C=C/C(=O)NCC(C)O)cc1 (stereo not given) | 100% (inactive)

SMILES | growth
COc1ccc(O)c(-c2cc(-c3ccc(Cl)cc3)c(C#N)c(=O)[nH]2)c1 | 70.6% (inactive)
CC1(c2ccccc2)OC1C(=O)O (stereo not given) | 96.5% (inactive)
O=c1[nH]c(=S)[nH]c2nc[nH]c12 | 99.7% (inactive)
Fc1ccc(NCc2nnc(-c3ccc(Cl)cc3)o2)cc1 | 98% (inactive)
O=[N+]([O-])c1cccc(/C=N\Nc2ccccc2)c1 | 83.8% (inactive)
O=C(/C=C/c1cccc2ccccc12)Nc1ncc(Cc2ccccc2)s1 | 54.3% (inactive)
COc1cc(-c2cc(-c3nc4ccccc4[nH]3)[nH]n2)cc(OC)c1OC | 71.4% (inactive)
CCN1CCN(C(=O)[C@]23CCC(C)(C)C[C@@H]2C2=CC[C@@H]4[C@@]5(C)C/C(=C/c6cccnc6)C(=O)C(C)(C)[C@@H]5CC[C@@]4(C)[C@]2(C)CC3)CC1 | 18.9% (inactive)
N=c1c(S(=O)(=O)c2ccccc2)cc2c(=O)n3ccccc3nc2n1C1CCCC1 | 103% (inactive)
CCOC(=O)N1CCN(CCCCOc2ccc(C(C)(C)CC)cc2)CC1 | 107% (inactive)
CC1c2ccccc2N(S(=O)(=O)c2ccccc2)C1C (stereo not given) | 101% (inactive)
Cc1cc(N2CCCC2)nc(N(CCNc2ccnc3cc(Cl)ccc23)Cc2ccco2)n1 | 76.6% (inactive)
c1ccc(C2Cc3ccccc3C2=NC2CCCCC2)cc1 (stereo not given) | 108% (inactive)
COC(=O)[C@]12CC[C@@H](C)[C@H](C)[C@@H]1C1=CC[C@@H]3[C@@]4(C)C[C@@H](OC(C)=O)[C@H](O)[C@@](C)(COC(C)=O)[C@@H]4[C@H](O)C[C@@]3(C)[C@]1(C)CC2 | -89.7% (active)
COc1ccc(C2=NN(c3nc(-c4ccc(OC)cc4)c(C#N)c(=O)n3C)C(=O)CC2)cc1 | 91.8% (inactive)
COc1ccc(-c2n/c(=C\c3c(O)[nH]c4ccc(OC)cc34)cc3c2=Nc2ccccc2-3)cc1 | 22.7% (inactive)
Cc1nn(-c2ccc(Br)cc2)c2nc3[nH]c(=O)[nH]c(=O)c3nc12 | 114% (inactive)
CC(C)=CCC/C(C)=C/CC/C(C)=C/CC/C(C)=C/CSC[C@H](NC(=O)CCCCCN1CCN(C)CC1)C(=O)NC1CCCCC1 | 63.8% (inactive)
Cc1ccc(-c2ccc(Nc3ccccc3)nn2)cc1S(N)(=O)=O | 59.8% (inactive)
N#CC1=C(N)Oc2c(c(N)nn2-c2ccccc2)C1c1ccc(Cl)cc1Cl (stereo not given) | 106% (inactive)
